Results filed as inconclusive are left out. Activity calls are given as the source filed them. The calls were made as follows: active = hit-call score of the fitted dose curve at least 0.9, where 1 is the maximum; inconclusive = response in the unintended direction; inactive = score below 0.9.
target: rat Vasopressin 1 Receptor (V1), Avpr1a (gene 25107) (UniProt P30560); test: NVS_GPCR_rV1: NovaScreen (NVS) G Protein-Coupled Receptor Assay for rat Vasopressin 1 Receptor (V1) (AID 2283316)
In short: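 Radioligand binding on rat liver membranes, 1.5 h incubation, filter-based scintillation counting. Single 25 uM screen in duplicate; chemicals meeting threshold (e.g. 30% inhibition) run in concentration-response up to 50 uM.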

rat Vasopressin 1 Receptor (V1), Avpr1a (gene 25107), sequence (P30560 whole entry, looked up): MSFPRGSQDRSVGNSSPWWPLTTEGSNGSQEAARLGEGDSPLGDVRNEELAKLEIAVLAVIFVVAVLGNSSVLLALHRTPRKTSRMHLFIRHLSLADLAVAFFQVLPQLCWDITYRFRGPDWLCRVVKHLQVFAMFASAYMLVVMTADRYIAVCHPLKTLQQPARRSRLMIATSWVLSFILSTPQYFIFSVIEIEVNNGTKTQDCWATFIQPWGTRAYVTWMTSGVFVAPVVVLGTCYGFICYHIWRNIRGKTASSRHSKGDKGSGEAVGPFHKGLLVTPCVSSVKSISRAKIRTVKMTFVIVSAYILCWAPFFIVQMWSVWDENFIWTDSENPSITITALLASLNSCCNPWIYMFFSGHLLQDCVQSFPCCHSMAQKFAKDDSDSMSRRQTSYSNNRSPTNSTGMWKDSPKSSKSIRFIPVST

| Structure (SMILES) | outcome | AC50 |
| --- | --- | --- |
| CO[C@@H]1COCC[C@@H]1N[C@@H]1CC[C@@](C(=O)N2CCc3ncc(C(F)(F)F)cc3C2)(C(C)C)C1 | inactive |  |
| CC(=O)O | inactive |  |
| CC(C)c1cccc(C(C)C)c1NC(=O)NS(=O)(=O)c1cc(C(C)(C)O)co1 | inactive |  |
| CCc1cc(C2=C(C(=O)O)N(c3ccccc3C(F)(F)F)S(=O)(=O)c3ccccc32)cc2c1OCO2 |  | 25 µM (active) |

target: Sodium channel protein type 1 subunit alpha (Rattus norvegicus) (UniProt P04774); test: NVS_IC_rNaCh_site2: NovaScreen (NVS) Ion Channel Assay for rat Sodium Channel, Site 2 (NaCh) (AID 2283322);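 also: hit means loss of radioligand binding signal relative to DMSO so AC50 marks displacement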
In short: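 Membranes: rat forebrain. Format: competitive radioligand displacement, filter separation, scintillation readout, 1 h exposure. Primary screen in duplicate at 25 uM; actives retested in concentration series.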

| Structure (SMILES) | outcome | AC50 |
| --- | --- | --- |
| CCCCC(CC)COC(=O)CCCCCCCC(=O)OCC(CC)CCCC (stereo unspecified) | inactive |  |
| CO[C@@H]1COCC[C@@H]1N[C@@H]1CC[C@@](C(=O)N2CCc3ncc(C(F)(F)F)cc3C2)(C(C)C)C1 |  | 9.94 µM (active) |
| CCCCC(CC)COP(=O)(OCC(CC)CCCC)OCC(CC)CCCC (stereo unspecified) | inactive |  |
| O=C1NC(=O)C(c2ccccc2)(c2ccccc2)N1 | inactive |  |
| Cn1cnc2c1c(=O)[nH]c(=O)n2C | inactive |  |

target: rat Glutamate, AMPA Site (AMPA), Gria1 (gene 50592) (UniProt P19490); test: NVS_LGIC_rAMPA: NovaScreen (NVS) Ligand-Gated Ion Channel Assay for rat Glutamate, AMPA Site (AMPA) (AID 2283324)
Sequence (P19490 whole entry, looked up): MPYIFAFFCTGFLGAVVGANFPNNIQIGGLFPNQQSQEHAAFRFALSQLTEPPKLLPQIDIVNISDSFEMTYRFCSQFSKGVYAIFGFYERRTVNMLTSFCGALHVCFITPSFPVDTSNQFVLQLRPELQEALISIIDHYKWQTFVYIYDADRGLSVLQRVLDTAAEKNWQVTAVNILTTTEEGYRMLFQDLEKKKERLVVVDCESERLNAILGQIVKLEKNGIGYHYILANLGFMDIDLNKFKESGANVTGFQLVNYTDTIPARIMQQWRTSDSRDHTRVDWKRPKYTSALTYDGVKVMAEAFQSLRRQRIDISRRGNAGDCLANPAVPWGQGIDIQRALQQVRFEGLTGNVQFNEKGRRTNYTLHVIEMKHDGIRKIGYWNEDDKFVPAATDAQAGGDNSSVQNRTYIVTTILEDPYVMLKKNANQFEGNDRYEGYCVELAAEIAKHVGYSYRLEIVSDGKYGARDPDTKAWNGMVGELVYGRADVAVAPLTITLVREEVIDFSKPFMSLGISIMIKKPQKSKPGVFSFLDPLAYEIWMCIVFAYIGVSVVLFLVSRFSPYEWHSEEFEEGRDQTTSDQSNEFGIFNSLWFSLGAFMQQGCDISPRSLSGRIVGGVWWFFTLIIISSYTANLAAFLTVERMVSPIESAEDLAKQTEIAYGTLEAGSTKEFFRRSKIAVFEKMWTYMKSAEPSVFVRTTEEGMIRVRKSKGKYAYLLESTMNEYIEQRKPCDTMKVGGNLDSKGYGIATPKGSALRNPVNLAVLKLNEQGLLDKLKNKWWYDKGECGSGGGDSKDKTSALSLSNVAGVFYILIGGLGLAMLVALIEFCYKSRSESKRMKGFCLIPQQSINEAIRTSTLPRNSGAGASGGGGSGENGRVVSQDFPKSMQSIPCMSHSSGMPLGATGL
In short: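 Rat forebrain membranes; radioligand binding read 1 h after dosing by filtration and scintillation counting. Duplicate single-point screen at 25 uM, then concentration-response to 50 uM for threshold hits (e.g. 30% inhibition); loss of signal vs DMSO.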

| Structure (SMILES) | AC50 | outcome |
| --- | --- | --- |
| O=Cc1ccccc1C=O | 13.5 µM (active) |  |
| CC(C)NCC(O)c1ccc(O)c(O)c1 (stereo unspecified) |  | inactive |
| CCCCC(CC)COP(=O)(OCC(CC)CCCC)OCC(CC)CCCC (stereo unspecified) |  | inactive |

target: human Serotonin, 5-Hydroxytryptamine Receptor 3 (5HT3), HTR3A (gene 3359) (UniProt P46098); test: NVS_LGIC_h5HT3: NovaScreen (NVS) Ligand-Gated Ion Channel Assay for human Serotonin, 5-Hydroxytryptamine Receptor 3 (5HT3) (AID 2283325)
Sequence (P46098 whole entry, looked up): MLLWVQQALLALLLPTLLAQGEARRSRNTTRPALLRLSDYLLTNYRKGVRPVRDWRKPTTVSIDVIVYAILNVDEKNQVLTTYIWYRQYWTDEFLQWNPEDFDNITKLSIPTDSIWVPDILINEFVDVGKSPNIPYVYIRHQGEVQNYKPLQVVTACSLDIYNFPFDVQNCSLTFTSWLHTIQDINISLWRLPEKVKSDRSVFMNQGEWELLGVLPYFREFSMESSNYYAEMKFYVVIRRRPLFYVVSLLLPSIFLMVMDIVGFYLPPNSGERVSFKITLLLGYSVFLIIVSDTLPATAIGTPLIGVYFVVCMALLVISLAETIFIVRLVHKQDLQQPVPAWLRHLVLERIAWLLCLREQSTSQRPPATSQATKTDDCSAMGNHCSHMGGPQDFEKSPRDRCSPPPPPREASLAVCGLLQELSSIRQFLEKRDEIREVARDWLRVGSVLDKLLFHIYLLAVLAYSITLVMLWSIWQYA
In short: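 Radioligand displacement binding to human 5-HT3 from HEK293 membranes, read by filter-based scintillation counting after 1 h. Screen at 25 uM in duplicate; chemicals passing threshold were retested in concentration-response up to 50 uM.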

| Structure (SMILES) | AC50 | outcome |
| --- | --- | --- |
| Cc1cn([C@H]2C=C[C@@H](CO)O2)c(=O)[nH]c1=O | 8.81 µM (active) |  |
| C/C=C/C=C/C(=O)O |  | inactive |
| CCCCCCCCCCCCCCOS(=O)(=O)O | 25 µM (active) |  |
| OCC(O)CO | 25 µM (active) |  |
